The source of these data is PubChem BioAssay (EPA / NIEHS).

SMILES strings stand for the structures. The source made the active and inactive calls. How the source made its calls: active means hit-call score of the fitted dose curve at least 0.9, where 1 is the maximum; inactive means score below 0.9.

Chain of Bile acid receptor (Homo sapiens) (Q96RI1 whole entry, looked up): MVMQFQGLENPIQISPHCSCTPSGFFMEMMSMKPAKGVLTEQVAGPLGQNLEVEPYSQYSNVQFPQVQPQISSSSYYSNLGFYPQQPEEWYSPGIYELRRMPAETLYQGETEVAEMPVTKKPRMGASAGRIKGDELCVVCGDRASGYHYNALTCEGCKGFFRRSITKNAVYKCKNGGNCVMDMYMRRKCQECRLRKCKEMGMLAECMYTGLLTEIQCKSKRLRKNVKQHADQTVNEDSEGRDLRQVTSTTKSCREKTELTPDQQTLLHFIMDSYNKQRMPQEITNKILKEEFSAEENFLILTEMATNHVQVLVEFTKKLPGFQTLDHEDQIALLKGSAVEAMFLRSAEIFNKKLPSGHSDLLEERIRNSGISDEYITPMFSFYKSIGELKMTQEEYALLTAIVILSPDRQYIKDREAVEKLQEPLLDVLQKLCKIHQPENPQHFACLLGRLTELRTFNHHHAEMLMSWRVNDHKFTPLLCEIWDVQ

The assay has as its target Bile acid receptor (Homo sapiens) (UniProt Q96RI1). Description: ATG_IR1_CIS: Attagene CIS-FACTORIAL HepG2 Assay for human Nuclear Receptor Subfamily 1 Group H Member 4 (NR1H4), IR1 submotif (AID 2282946). As to conditions: IR1 reporter transcription, actives raise or lower the signal. The gist of the method:
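HepG2 cells transiently transfected with multiple cis-promoter-driven reporter units to measure endogenous transcription factor activity; 24 h exposure. Reporter mRNA read by RT-PCR, FAM labelling, HpaI digestion and capillary electrophoresis. Bidirectional fit versus DMSO.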
Turning to `CCCCCCCCCCBr`, the molecule was called inactive.
With `N#CCCC(Br)(C#N)CBr` (stereo not drawn), the concentration at half-maximal activity (AC50) was 53.9 µM (active).
As to `O=C(NC(=O)c1c(F)cccc1F)Nc1cc(Cl)c(Oc2ncc(C(F)(F)F)cc2Cl)c(Cl)c1`, the molecule was called inactive.
Same read-out and setting: for `C=C(C)[C@@H]1CC=C(C=O)CC1` the value was “inactive”; for `Cc1cc(SCc2sc(-c3ccc(C(F)(F)F)c(F)c3)nc2C)ccc1OCC(=O)O`, “inactive”.
Take `ClCc1ccccc1CCl`: the AC50 was 33.4 µM (active).
With `C[N+](C)(C)Cc1ccccc1`, the result was inactive.
Same read-out and setting: for `O=C1C=CC(=O)c2ccccc21` the value was “inactive”.
On the same count and under the same terms, for `O=C(NC(=O)c1c(F)cccc1F)Nc1cc(Cl)c(OC(F)(F)C(F)C(F)(F)F)cc1Cl` (stereo not drawn) the value was “inactive”.
The same measure, in the same setting: for `CC(C)CP(=S)(S)CC(C)C` the value was “inactive”; for `Cc1cc(C(F)(C(F)(F)F)C(F)(F)F)ccc1NC(=O)c1cccc(I)c1C(=O)NC(C)(C)CS(C)(=O)=O`, “inactive”; for `O=S1OC[C@@H]2[C@H](CO1)[C@]1(Cl)C(Cl)=C(Cl)[C@@]2(Cl)C1(Cl)Cl` (stereo partly drawn), “inactive”.
As to `CNC(=O)CSP(=O)(OC)OC`, the result was inactive.
Still for that read-out and setting: next, `c1csc(-c2ccc(-c3cccs3)s2)c1`: “inactive”.
On the same count and under the same terms, for `C1CCC(C2CCCCC2)CC1` the value was “inactive”; for `NC(=O)c1ccc(N)nc1`, “inactive”.
On the same count and under the same terms, next, `CC(F)(F)CC(F)(F)F`: “inactive”.
As to `C=CC(=O)[O][Sn]([CH2]CCC)([CH2]CCC)[CH2]CCC`, the AC50 is 0.0956 µM (active).
As for `O=S(=O)(C(Cl)(Cl)Cl)C(Cl)(Cl)Cl`, the result was inactive.
Same read-out and setting: for `COC(=O)c1cc(Oc2ccc(Cl)cc2Cl)ccc1[N+](=O)[O-]` the value was “inactive”.
`CC(C)(c1ccc(O)c(-c2ccccc2)c1)c1ccc(O)c(-c2ccccc2)c1`: the call was inactive.
Still for that read-out and setting: for `Clc1cc(C(Cl)(Cl)Cl)cnc1Cl` the value was “inactive”; for `CCOC(=O)OC1=C(c2cc(C)ccc2C)C(=O)NC12CCC(OC)CC2` (stereo not drawn), “inactive”.
Still for that read-out and setting: next, `CCCSP(=S)(OCC)Oc1ccc(SC)cc1` (stereo not drawn): “inactive”; `ClCCN1CCOCC1`: “inactive”.
Regarding `FC(F)OCC(F)(F)C(F)(F)F`, the molecule was called inactive.
The same measure, in the same setting: for `N#Cc1ccccc1N` the value was “inactive”.
In the case of `[F][Sn]([c]1ccccc1)([c]1ccccc1)[c]1ccccc1`, the half-maximal activity concentration (AC50) was 1.24 µM (active).
With `C[As+](C)(C)CC(=O)[O-]`, the call was inactive.
Take `O=C(Nc1ccc(Br)cc1)c1cc(Br)cc(Br)c1O`: the concentration at half-maximal activity (AC50) was 72.3 µM (active).
`O=[N+]([O-])c1ccc(Cl)c([N+](=O)[O-])c1`: the call was inactive.
In the case of `CC(=Cc1ccccc1)[N+](=O)[O-]`, the AC50 is 5.55 µM (active).
Turning to `CCOc1ccc(N)cc1`, the result was inactive.
